Molecular target: C-X-C chemokine receptor type 6 (Homo sapiens) (UniProt O00574)
Assay: CXCR6 and CXCR5 receptor antagonist panel, profiling panel, selectivity assay for CXCR6 antagonist project, cell-based, CHO-K1 PathHunter beta-arrestin, luminescence, set 4 (AID 651919)
Conditions: run 4, at 79 µM (top of the series)

C-X-C chemokine receptor type 6 (Homo sapiens), sequence (O00574 whole entry, looked up): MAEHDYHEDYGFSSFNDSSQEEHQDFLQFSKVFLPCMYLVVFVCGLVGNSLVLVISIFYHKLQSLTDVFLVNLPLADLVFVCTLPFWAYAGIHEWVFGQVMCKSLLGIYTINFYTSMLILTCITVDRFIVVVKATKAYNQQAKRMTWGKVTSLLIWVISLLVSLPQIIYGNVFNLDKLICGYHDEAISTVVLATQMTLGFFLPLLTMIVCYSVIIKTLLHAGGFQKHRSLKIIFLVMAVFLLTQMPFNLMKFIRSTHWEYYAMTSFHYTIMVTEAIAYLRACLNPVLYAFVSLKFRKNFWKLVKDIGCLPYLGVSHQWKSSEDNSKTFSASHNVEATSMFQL

Question: Which inhibition does the source give for `COc1cc(C(=O)NC2CC3CCCC(C2)N3CC(=O)Nc2ccccc2)cc(OC)c1OC` (configuration not stated) here?
Answer: 92.9%

Question: With `COc1cc(C(=O)NC2CC3CCCC(C2)N3CC(=O)Nc2ccccc2Cl)cc(OC)c1OC` (configuration not stated) as the molecule, how does the inhibition read?
Answer: 99%

Source: PubChem BioAssay AID651919 (Sanford-Burnham Center for Chemical Genomics, 2012)
